Source: PubChem BioAssay (National Center for Advancing Translational Sciences (NCATS))
Hits are enriched below; roughly 2.4% of the tested compounds scored in any of these assays.
D2 ag-1: HTS Assay for Allosteric Agonists of the Human D2 Dopamine Receptor: Primary Screen for Agonists; AID 485358, 2010; activation, % at 2 µM; hit rate 0.53% among 340,000; HEK293 T-REx D2 cells, calcium flux agonist mode;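 active means activation over 3 SD above normal in the single-dose calcium agonist read, cut at about 30% in these data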; further: 0% is about no effect
Target sequence (P14416 whole entry, looked up): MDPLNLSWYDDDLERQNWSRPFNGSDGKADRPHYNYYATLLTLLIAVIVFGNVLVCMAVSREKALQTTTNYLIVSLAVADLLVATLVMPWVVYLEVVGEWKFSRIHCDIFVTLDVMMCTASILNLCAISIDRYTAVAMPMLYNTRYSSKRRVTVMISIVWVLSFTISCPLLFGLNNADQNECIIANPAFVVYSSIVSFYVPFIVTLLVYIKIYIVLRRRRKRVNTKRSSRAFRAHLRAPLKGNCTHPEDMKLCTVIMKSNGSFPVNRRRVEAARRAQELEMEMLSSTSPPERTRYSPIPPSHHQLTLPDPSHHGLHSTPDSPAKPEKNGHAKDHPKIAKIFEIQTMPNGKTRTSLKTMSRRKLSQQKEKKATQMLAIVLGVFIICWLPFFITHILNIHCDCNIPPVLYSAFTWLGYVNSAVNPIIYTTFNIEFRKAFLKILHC
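Calcium-flux readout, 1 cycle/sec over 180 s following compound pin transfer, in inducible HEK293 Trex D2 cells (force-coupled); dopamine controls included. Positive calcium responses during this window marked compounds as potential agonists.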
D2 PAM-1: Beta-Arrestin HTS for Positive Allosteric Modulators of the Human D2 Dopamine Receptor: Potentiators; D(2) dopamine receptor (Homo sapiens), P14416; DiscoveRx D2 beta-arrestin cells, luminescence, 90 min; 100% = 57 uM dopamine signal; potentiation, % (concentration not given with the values); hit rate 0.23% among 360,000; AID 624464, 2012; in the data active means potentiation above about 50%
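D2 cells co-treated with compound plus 50 nM dopamine (EC20) for 90 min at 37 deg C to detect potentiation. Beta-arrestin recruitment was read as enzyme-fragment luminescence after 1 h at ambient temperature. Full response was set by 57 uM dopamine.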
D2 PAM-2: HTS Assay for Positive Allosteric Modulators of the Human D2 Dopamine Receptor: Primary Screen for Potentiators; D(2) dopamine receptor (Homo sapiens), P14416; HEK293 T-REx D2, calcium flux, EC20 dopamine potentiation; potentiation, % at 10 µM; hit rate 0.34% among 340,000; AID 485347, 2010;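 active means potentiation over 3 SD above the plate norm, cut at about 30% in these data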; further: 0% is about no effect
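Tetracycline-induced Hek293 Trex D2 cells, force-coupled to calcium, loaded with no-wash calcium dye. Compound added with 180 s kinetic read for agonism, then EC20 dopamine and a further 180 s read for potentiation.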
D2 antag: HTS Assay for Allosteric Antagonists of the Human D2 Dopamine Receptor: Primary Screen for Antagonists; D(2) dopamine receptor (Homo sapiens), P14416; HEK293 TREx D2 cells, calcium flux, dopamine EC80; inhibition, % at 10 µM; hit rate 2% among 340,000; in the data active means inhibition above about 30%; inactive means below that, where a call was filed; further: 0% is about no effect
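HEK293 T-REx D2 cells, tet-induced, calcium dye no-wash. Cpd pintool add, 180 s kinetic, then EC80 DA, 180 s kinetic. Ca flux read.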
D2 ag-2: Beta-Arrestin HTS for Positive Allosteric Modulators of the Human D2 Dopamine Receptor: Agonists. D(2) dopamine receptor (Homo sapiens), P14416. DiscoveRx PathHunter D2 beta-arrestin, luminescence, 90 min; 100% = 57 uM dopamine signal. activation, % (no concentration beside the values). hit rate 0.084% among 360,000; in the data active means activation above about 40%
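DiscoveRx PathHunter D2 beta-arrestin cells (2,100/well) attached overnight, then compound-stimulated 90 min at 37 C in HBSS/10 mM HEPES/0.1% Tween-20 buffer; beta-galactosidase complementation read by luminescence after 1 h at ambient temperature. Dopamine 57 uM final (EC100) as control.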
Starred values were filed as active, the others as inactive; u = inconclusive; x = not tested or not shown.

SMILES	D2 ag-1	D2 PAM-1	D2 PAM-2	D2 antag	D2 ag-2
CCOc1cc(/C=N/NC(=O)c2nnn(-c3nonc3N)c2C)ccc1OCc1cccc(F)c1	0.5	-4.6	55.0*	-7.1	-1.9
COc1ccc(-c2nc(CSCC(=O)NCCC(C)C)c(C)o2)cc1OC	-1.3	x	7.5	x	x
COc1ccc(N2C(=O)CSC23CCCCC3)cc1	0.2	-2.5	11.3	33.1*	-1.5
CN1C(=O)c2oc3ccccc3c(=O)c2C1c1ccccn1 (stereo not given)	0.5	-1.9	32.5*	4.1	0.5
Cn1cc(CN(C(=O)Nc2ccccc2)C2CCCCC2)c2ccccc21	-0.4	x	-5.4	x	x
Cc1ccc(CNS(=O)(=O)c2cc3c(cc2C)NC(=O)CO3)cc1	3.6	-2.2	4.8	47.5*	-6.4
CCN1/C(=C/C=C/c2oc3ccc(-c4ccccc4)cc3[n+]2CC)Oc2ccc(-c3ccccc3)cc21	149.2*	-23.6	-26.2	75.8*	-6.3
Cc1ccccc1Cn1c(=O)n(CCCCC(=O)NCCc2ccccc2)c(=O)c2ccccc21	-0.7	x	7.6	x	x
O=C1C(NS(=O)(=O)c2cccs2)=C(N2CCOCC2)C(=O)c2ccccc21	-0.1	-19.7	2.6	38.1*	-6.1
CCN(c1ccccc1C(=O)O)S(=O)(=O)c1cccc2nsnc12	-0.5	1.0	13.8	30.6*	-1.2
CC(Sc1ncccn1)C(=O)Nc1ccc2c(c1)OCCO2 (stereo not given)	x	-36.2	x	x	-2.7
COc1ccc(-c2nc(C)c(CCNC(=O)c3ccccc3Br)s2)cc1OC	x	x	5.4	x	x
COc1ccc(CNC(=O)c2ccc(Cn3c(=O)c4cccn4c4cccnc43)cc2)c(OC)c1	0.7	x	-6.3	x	x
COc1ccc(OC)c(/C=C/C(=O)Nc2ccc3c(c2)CCC3)c1	-0.6	-42.4	-25.9	49.4*	-2.0
CCN1CCCC1CNC(=O)c1cc2ccc(OC)cc2[nH]1 (stereo not given)	0.2	-25.5	-0.5	9.2	-2.8
O=C(CNC(=O)c1ccc2c(c1)OCCO2)N/N=C/c1ccco1	-0.2	-4.2	5.4	3.9	-1.7
COc1ccc(N2CCN(CCCNC(=O)C3CCCN(S(=O)(=O)c4cnc[nH]4)C3)CC2)cc1 (stereo not given)	-1.0	-9.6	33.8*	-1.8	-3.8
CCN1CCSc2ccc(C(=O)NCc3ccc(OC(C)C)cc3)cc21	1.8	-12.0	-14.1	59.7*	-3.8
CCc1nn(CC(=O)NCCCN2CCN(C)CC2)c(=O)c2cc3sc(C)cc3n12	1.4	-15.6	1.5	3.4	-1.6
CCCCNC(=S)N(C)/N=C/c1ccc(F)cc1	-1.9	-20.8	6.9	90.6*	-1.4
CCOc1ccc(N2CC(C(=O)NCCc3ccc(S(N)(=O)=O)cc3)CC2=O)cc1 (stereo not given)	1.2	-5.5	13.6	37.8*	-1.8
COC(=O)c1cc(C(=O)OC)cc(-n2c(C)cc(C(=O)CC#N)c2C)c1	-0.5	-0.6	13.5	32.7*	-1.6
CCOc1ccc(CCNCc2c(C(=O)O)n(Cc3ccc(C)cc3)c3cc(OC)ccc23)cc1	-0.2	x	x	x	x
Cc1cccc(/C(N)=N/OC(=O)c2ccc(Br)o2)c1	-0.3	65.3*	4.2	6.4	u
O=C(NCc1cccs1)C1CCCN1C(=O)Nc1ccccc1 (stereo not given)	1.0	-14.3	-9.4	5.1	0.1
SMILES	D2 ag-1	D2 PAM-1	D2 PAM-2	D2 antag	D2 ag-2
CCN(C(=O)Cn1cnc2onc(-c3ccc(F)cc3)c2c1=O)c1cc(C)ccc1C	0.0	x	-2.0	x	x
CCc1nc(C)cn1S(=O)(=O)c1cc(Br)c(C)cc1OC	-1.5	-12.0	18.3	-7.0	-1.3
COc1cccc(CNS(=O)(=O)c2ccc(N3CCCCS3(=O)=O)cc2)c1	-0.4	x	-4.8	x	x
Cc1ccc(S(=O)(=O)N2CCC(C(=O)Nc3ccc(C)c(Cl)c3)CC2)cc1	-1.0	x	-24.2	x	x
COc1ccc(C)cc1NC(=O)NCc1ccc(F)cc1	-0.7	-22.3	-20.3	52.8*	-5.7
CCOC(=O)c1ccc(NC(=O)CCc2c(C)nc3c(c(C)nn3-c3ccccc3)c2C)cc1	0.1	x	5.8	x	x
